Data on 55 compounds can be found in article PMC4336329 (PLoS ONE, 2015).

Hit rate of the full screen: of about 310,000 compounds, about 14,000 (4.5%) showed an effect of 50% or more. The effect is printed as a negative number. The full list was thinned out, with strong results kept by preference.
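Further: peak tail current of the secondary pulse compared with the same well before compound.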

The target of the test is human ether-à-go-go-related gene (hERG) potassium channel (human, UniProt Q12809). As to the kind of experiment: primary screen, population patch clamp on CHO cells stably expressing hERG; higher = less effect of the substance.
Chain of human ether-à-go-go-related gene (hERG) potassium channel (Q12809 whole entry, looked up): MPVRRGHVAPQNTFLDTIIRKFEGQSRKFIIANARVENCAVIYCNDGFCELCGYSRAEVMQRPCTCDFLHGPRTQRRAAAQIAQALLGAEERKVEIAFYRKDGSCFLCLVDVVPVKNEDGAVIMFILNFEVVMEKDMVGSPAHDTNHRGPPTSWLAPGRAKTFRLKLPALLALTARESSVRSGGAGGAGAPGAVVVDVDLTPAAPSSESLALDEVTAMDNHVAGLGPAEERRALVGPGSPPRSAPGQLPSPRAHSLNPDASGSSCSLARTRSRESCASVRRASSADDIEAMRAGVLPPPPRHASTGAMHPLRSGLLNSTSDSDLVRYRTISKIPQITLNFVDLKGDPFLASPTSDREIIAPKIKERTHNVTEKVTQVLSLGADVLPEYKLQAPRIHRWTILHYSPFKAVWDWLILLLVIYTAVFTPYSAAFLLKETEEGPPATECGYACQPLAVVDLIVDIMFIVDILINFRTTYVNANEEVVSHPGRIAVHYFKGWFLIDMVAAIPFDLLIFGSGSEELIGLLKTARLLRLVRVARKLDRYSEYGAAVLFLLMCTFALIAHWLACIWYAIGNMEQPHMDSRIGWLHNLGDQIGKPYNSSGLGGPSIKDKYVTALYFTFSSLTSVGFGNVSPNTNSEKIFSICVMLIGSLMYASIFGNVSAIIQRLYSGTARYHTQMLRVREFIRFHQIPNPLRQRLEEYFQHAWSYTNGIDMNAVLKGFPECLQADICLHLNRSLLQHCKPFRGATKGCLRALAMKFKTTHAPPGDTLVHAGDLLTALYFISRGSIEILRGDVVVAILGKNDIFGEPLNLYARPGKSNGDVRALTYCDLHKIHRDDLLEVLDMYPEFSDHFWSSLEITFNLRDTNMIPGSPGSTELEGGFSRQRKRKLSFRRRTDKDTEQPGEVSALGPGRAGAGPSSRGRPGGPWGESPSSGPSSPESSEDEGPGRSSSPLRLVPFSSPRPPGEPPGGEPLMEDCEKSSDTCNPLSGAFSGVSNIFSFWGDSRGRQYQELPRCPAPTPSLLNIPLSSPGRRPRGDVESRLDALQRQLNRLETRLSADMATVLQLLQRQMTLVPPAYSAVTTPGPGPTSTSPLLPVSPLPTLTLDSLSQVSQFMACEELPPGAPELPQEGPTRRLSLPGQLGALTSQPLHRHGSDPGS
As for `O=C(Nc1cccc(C(=O)N2CCOCC2)c1)c1ccccc1Cl`, the “hERG current change (%, negative = inhibition) at 10uM” value is -17%.

As to `CC(C)CN1CCCC(N2CCN(c3cccc(Cl)c3)CC2)C1` (stereo not shown), the “hERG current change (%, negative = inhibition) at 10uM” value came to -21.5%. Next, `COc1cccc(CC2(CO)CCCN(Cc3ccc(CN4CCCCC4)s3)C2)c1` (stereo not shown): -22.1%; `Cc1ccc(Sc2ccc([N+](=O)[O-])cc2[N+](=O)[O-])nc1`: -19.1%. Turning to `Cc1cccc(NC(=O)c2cc([N+](=O)[O-])ccc2N2CCN(C)CC2)c1`, the “hERG current change (%, negative = inhibition) at 10uM” value is -61.9%. Under `CCc1ccc(C(=O)NNc2ccc(S(N)(=O)=O)cc2)cc1` stands 9.05%. Next, `OCC[n+]1c2ccccc2nc2ccc(N3CCOCC3)cc21.[O-][Cl+3]([O-])([O-])[O-]`: 3.86%; `O=C(Nc1cccc(Cl)c1)c1nc[nH]c1C(=O)N1CCc2ccccc2C1`: -15.6%; `COc1ccc(CN(C)CC(=O)NC(C)c2ccccc2)c(OC)c1` (stereo not shown): -13.8%.

Turning to `CCn1c(SCC(=O)N2CCCc3ccccc32)nc2c(c1=O)SC(C)C2` (stereo not shown), the “hERG current change (%, negative = inhibition) at 10uM” value is reported as -24.7%. As to `CCOCC(=O)Nc1ccccc1C(=O)N1CCOCC1`, the “hERG current change (%, negative = inhibition) at 10uM” value is recorded as -0.166%. Next, `CN(C)c1ccc(/C=C/c2cccc[n+]2[O-])cc1`: 19.7%; `Cc1noc(C)c1S(=O)(=O)Nc1ccc(C(C)C)cc1`: -17.6%. With `Fc1ccc(-c2csc(-c3ccc(C4SCCS4)cc3)n2)cc1F`, the “hERG current change (%, negative = inhibition) at 10uM” value was 4.89%. Under `COc1ccccc1NS(=O)(=O)c1cccc(C(=O)N/N=C/c2ccc(N3CCOCC3)cc2)c1` stands -8.32%. Turning to `CCN1CCN(Cc2cc(C(C)(C)C)c(O)c(C(C)(C)C)c2)CC1`, the “hERG current change (%, negative = inhibition) at 10uM” value is given as -26.5%. Next, `Cc1ccc2nc(N3CCN(c4ccccc4F)CC3)c(C=O)c(=O)n2c1`: -70.1%. For the compound `Cn1ccnc1C(O)c1ccc(OCc2ccccc2)cc1` (stereo not shown), the “hERG current change (%, negative = inhibition) at 10uM” value is 4.19%. For `CCN1CCN(CC2COc3ccccc3O2)CC1.Cl` (stereo not shown), the “hERG current change (%, negative = inhibition) at 10uM” value was -4.7%. Regarding `O=C(Cn1c(N2CCN(C/C=C/c3ccccc3)CC2)nc2ccccc21)c1ccccc1`, the “hERG current change (%, negative = inhibition) at 10uM” value is on record as -51.2%. In the case of `COc1ccccc1NC(=O)CSc1nnc(COc2ccc(Cl)cc2)n1Cc1ccco1`, the “hERG current change (%, negative = inhibition) at 10uM” value worked out at -12.7%. Next, `Cc1cc2nc(C)n(CCCN)c2cc1C.Cl`: -0.0557%. Turning to `COCCNC(=S)NC1CC2CCC(C1)N2Cc1ccccc1` (stereo not shown), the “hERG current change (%, negative = inhibition) at 10uM” value is given as 2.78%. Consider `CC(=O)c1cccc(OCC(=O)Nc2cccc(C(=O)Nc3c(C)n(C)n(-c4ccccc4)c3=O)c2)c1`, for which the “hERG current change (%, negative = inhibition) at 10uM” value is -7.78%. Under `Cc1ccc(CNC(=O)CN2CCCC(C)C2)cc1` (stereo not shown) stands -29.7%. As to `COc1cccc(CN2CCN(Cc3cccc(Br)c3)CC2)c1OC.O=C(O)C(=O)O`, the “hERG current change (%, negative = inhibition) at 10uM” value is listed as -21.2%. Regarding `O=C(CSc1nnc2c(Cl)cc(Cl)cn12)N1CCN(S(=O)(=O)c2ccccc2)CC1`, the “hERG current change (%, negative = inhibition) at 10uM” value is on record as -19.1%. Take `CCN(CC)CCN(Cc1cc2cc3c(cc2[nH]c1=O)OCO3)C(=S)NCC(C)C`: the “hERG current change (%, negative = inhibition) at 10uM” value is -55.1%. For the compound `CCN1CCN(c2ccc(S(=O)(=O)N3CCCCC3)cc2NC(=O)c2ccc([N+](=O)[O-])s2)CC1`, the “hERG current change (%, negative = inhibition) at 10uM” value is -80.6%. Next, `Cc1cc(N=NC(=O)c2ccccc2)ccc1O`: 4.74%.

For the compound `COc1ccc(C(=O)N2CCN(CCNC(=O)C(=O)Nc3ccc(Br)cc3)CC2)cc1`, the “hERG current change (%, negative = inhibition) at 10uM” value is -80%. Under `N/C(=N\[N+](=O)[O-])N1CCN(C(=O)c2ccccc2)CC1` stands 24.8%; under `NS(=O)(=O)c1ccc(CCNC(=O)CCCCCn2c(=S)[nH]c3ccc(Br)cc3c2=O)cc1`, 9.32%; under `COc1cccc(C(=O)NCc2ccc3c(c2)OCO3)c1OC`, 16.3%. Next, `COc1cc(OC)c2ccc(=O)oc2c1C(CCN1CCCC1)c1ccc2c(c1)OCO2` (stereo not shown): -56.7%.

On to `Cc1ccc2c(CN3CCN(S(=O)(=O)/C=C/c4ccccc4)CC3)cc(=O)oc2c1`, for which the “hERG current change (%, negative = inhibition) at 10uM” value is listed as -72.4%. Under `Cc1c(NC(=O)CN(c2ccc(F)cc2)S(=O)(=O)c2ccccc2)c(=O)n(-c2ccccc2)n1C` stands -0.664%; under `CC(C)Oc1ccc(S(=O)(=O)N2CCCCC2)cc1NC(=O)C1CSC2(C)CCC(=O)N12` (stereo not shown), -20.9%; under `COc1cc(NC(=O)c2cc3ccccc3o2)c(OC)cc1Br`, 5.55%. In the case of `CCSC1=N/C(=C\c2ccccc2)C(=O)N1c1ccc(OC)cc1`, the “hERG current change (%, negative = inhibition) at 10uM” value was found to be 6.36%. As to `CCOCCN1CCN(C2c3ccccc3CSc3ccccc32)CC1.O=C(O)C(=O)O` (stereo not shown), the “hERG current change (%, negative = inhibition) at 10uM” value is recorded as -30.3%. As to `COc1ccc(CCn2c(C)nc3c(c(=O)c4ccccc4n3C)c2=O)cc1`, the “hERG current change (%, negative = inhibition) at 10uM” value is on record as -61.4%. Next, `COc1ccc(NCc2nnc(SCC(=O)Nc3ccccc3)n2C)cc1`: -12.5%. Next, `N#Cc1ccc(C(=O)N2CCN(S(=O)(=O)c3ccc(Br)s3)CC2)cc1`: -63.5%; `CC(C)C1Oc2ccccc2N(CC(=O)N(Cc2ccccn2)C2CC2)C1=O` (stereo not shown): -13.6%. Under `CC1(C)CC(NC(=S)NCc2ccco2)CC(C)(C)N1` stands 18.9%.

As to `CCN(CC)c1ccc(CNc2nnnn2C)cc1`, the “hERG current change (%, negative = inhibition) at 10uM” value is 19.3%. Next, `O=C(NC1CCN(Cc2nnnn2CCc2ccccc2)CC1)c1ccccc1F`: -3.18%. Turning to `COc1cc(OC)c(OC)cc1CN1CCCC(C(=O)N2CCCC2)C1.O=C(O)C(=O)O` (stereo not shown), the “hERG current change (%, negative = inhibition) at 10uM” value was found to be 17.4%. Consider `CCc1nn2c(N3CCOCC3)cc(C)nc2c1-c1ccc(F)cc1`, for which the “hERG current change (%, negative = inhibition) at 10uM” value is recorded as 0.767%. On to `COC(=O)C1=C(c2ccc(F)cc2F)C[C@@H]2CC[C@H]1N2C(=O)NCCOc1ccccc1`, for which the “hERG current change (%, negative = inhibition) at 10uM” value stood at -23.5%. Next, `CC(=O)Nc1ccc2c(c1)ncn2-c1ccccc1`: 3.72%; `CC(=O)N1CCC2(CC1)C/C(=N\NC(=S)Nc1ccc(C)cc1)c1cc(O)ccc1O2`: -70.8%; `O=c1[nH]c2cc3c(cc2cc1CN(Cc1cccnc1)C(=S)NCc1ccco1)OCCO3`: -5.62%.

For the compound `COc1ccc(-c2noc3c2-c2nc(-c4cccc(C)c4)sc2CC3)cc1`, the “hERG current change (%, negative = inhibition) at 10uM” value is given as 7.57%.
